PubChem BioAssay AID504843 (Broad Institute, 2011)
The campaign covered roughly 1,200 compounds. About 360 (30%) were called active. How the calls were made is not given here. These entries were drawn from the full list. Measured potencies and affinities stand elsewhere.

Assay: antibacterial activity by ATP level – BacTiter-Glo luminescence, cherry-picked samples, counter-screen, dose response (AID 504843);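 further: growth measured after 8 h incubation at 30 °C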
Conditions: bacterial growth; series mostly up to 15 µM
With `CCOC(=O)c1c(C)[nH]c(C(=O)N(C)Cc2cccc(OC)c2OC)c1C` the outcome was “inactive”.
For `O=C1CN2C(=Nc3ccc(Br)cc3C2c2ccccc2)CCN1` (stereo not given), the outcome was “inactive”.
For `CC[C@H]1OC(=O)[C@H](C)[C@@H](O[C@H]2C[C@@](C)(OC)[C@@H](O)[C@H](C)O2)[C@H](C)[C@@H](O[C@@H]2O[C@H](C)C[C@H](N(C)C)[C@H]2O)[C@](C)(O)C[C@@H](C)CN(C)[C@H](C)[C@@H](O)[C@]1(C)O`, the outcome was “inactive”.
With `O=[N+]([O-])c1ccc(/C=N/n2c(CO)nc3ccccc32)s1` the outcome was “inactive”.
For `Cc1nn(-c2ccccc2)c2nc3c(cc12)C(=O)CCC3`, the outcome was “inactive”.
For `O=C(CN1CCC(n2nnc3cc(F)ccc32)CC1)NCc1ccco1`, the outcome was “inactive”.
For `Nc1nc2n(n1)C(c1cccc(Br)c1)CC(c1ccccc1)N2` (stereo not given), the outcome was “inactive”.
In the case of `Nc1ccccc1S(=O)(=O)NC1=NCCCCC1`, the outcome was “inactive”.
For `CCOc1ccc(-c2c(C(=O)N/N=C/c3c[nH]c4ccccc34)nnn2-c2nonc2N)cc1`, the outcome was “inactive”.
With `Cc1ccc(NC(=O)NCc2ccccn2)cc1Cl` the outcome was “inactive”.
In the case of `Cc1ccc(NC(=O)c2ncn(CCCNCc3ccccn3)n2)cc1C`, the outcome was “inactive”.
In the case of `COc1ccc(CN2CCN(C(=O)C3CCC(CNS(=O)(=O)c4ccccc4)CC3)CC2)c(OC)c1OC` (stereo not given), the outcome was “inactive”.
For `Cc1nc2ncnn2c(C)c1CCC(=O)N1CCCCC1`, the outcome was “inactive”.
With `COc1ccc(Nc2cc(C)nc3nc(C)nn23)c(OC)c1` the outcome was “inactive”.
With `CSc1ccc(NC(=O)N2CCN(c3nc4ccccc4s3)CC2)cc1` the outcome was “inactive”.
In the case of `O=C(Cn1cc([N+](=O)[O-])cn1)N1CCN(c2ccccc2)CC1`, the outcome was “inactive”.
For `COCCC1CCCCN1C(=O)c1cccc(OC2CCN(S(C)(=O)=O)CC2)c1` (stereo not given), the outcome was “inactive”.
For `CCN1CCN(CCCNc2ncnc3nc[nH]c23)CC1`, the outcome was “inactive”.
With `C1=C(CCNc2ncnc3c2cnn3-c2ccccc2)CCCC1` the outcome was “inactive”.
In the case of `COc1ccc(-c2c(-c3cc(OC)cc(OC)c3)n(C)c3ccc(-c4ccc(S(N)(=O)=O)cc4)cc23)cc1`, the outcome was “inactive”.
With `CC(C)c1ccc(C(=O)CN2C(=O)NC3(CCc4ccccc43)C2=O)cc1` (stereo not given) the outcome was “inactive”.
For `Cc1nc(Cl)c(C(=O)NCc2ccccc2)c(C)c1Cl`, the outcome was “inactive”.
With `C#CCOCCOCCOCCNc1nc(N2CCN(C(=O)Cn3cc(CC(C)O)nn3)CC2)nc(N2CCN(C(=O)[C@H](CCCCN)n3cc(CCCC)nn3)CC2)n1` (stereo not given in full) the outcome was “inactive”.
In the case of `O=C(C1CCCO1)N1CCN(c2c3c(nc4cc(-c5ccc(F)cc5)nn24)CCC3)CC1` (stereo not given), the outcome was “inactive”.
For `Nc1nc(CN2CCCCC2)cs1`, the outcome was “inactive”.
With `O=C(NCc1ccccc1)C(=O)NCC1OCCN1S(=O)(=O)c1ccc([N+](=O)[O-])cc1` (stereo not given) the outcome was “inactive”.
In the case of `Nc1nc(NCC2CCCO2)nc(Nc2cccc(Cl)c2)c1[N+](=O)[O-]` (stereo not given), the outcome was “inactive”.
In the case of `COC(=O)c1ccc(Cl)cc1NC(=O)/C=C/c1ccc(C)o1`, the outcome was “inactive”.
For `CC(NC(=O)c1ccc([N+](=O)[O-])cc1[N+](=O)[O-])c1ccc(-c2ccccc2)cc1` (stereo not given), the outcome was “inactive”.
In the case of `O=C(Cn1nc(C(F)(F)F)c2c1CCCC2)NCc1ccco1`, the outcome was “inactive”.
For `O=C(Nc1ccc(F)cc1)C1CC(=O)N(Cc2ccco2)C1` (stereo not given), the outcome was “inactive”.
With `CN(Cc1cn[nH]c1-c1ccc(-c2ccccc2)cc1)CC1CCOCC1` the outcome was “inactive”.
In the case of `COc1ccc2c(c1)c1c3n2CCN(C)C3=NCC1`, the outcome was “inactive”.
With `CC(C)C(C(=O)NC1CCCC1)N(CC1CCCO1)C(=O)CNS(=O)(=O)c1ccccc1` (stereo not given) the outcome was “inactive”.
For `CCCCC(=O)N(c1ccc(C)c(C)c1)C1C=CS(=O)(=O)C1` (stereo not given), the outcome was “inactive”.
For `COc1ccccc1N(CC(=O)NC1CCCC1)C(=O)c1csnn1`, the outcome was “inactive”.
In the case of `COc1cc(CNc2ccc3[nH]c(=O)[nH]c3c2)ccc1OCC(=O)NC(C)(C)C`, the outcome was “inactive”.
With `Cc1nc2ccccn2c1/C(O)=C1\C(=O)C(=O)N(CCN(C)C)C1c1ccco1` (stereo not given) the outcome was “inactive”.
With `CCN(C[C@H]1N[C@@](Cc2ccccc2)(C(=O)OC)[C@H]2C(=O)N(C)C(=O)[C@@H]12)C(C)=O` the outcome was “inactive”.
With `CCOCCOc1nc2c(c(=O)n(C)c(=O)n2C)n1Cc1ccc(C)cc1` the outcome was “inactive”.
For `CCc1cccc2c1NC(=O)C2(O)N1CCCC(C)C1` (stereo not given), the outcome was “inactive”.
In the case of `COc1ccc(/C=C/C(=O)Nc2ccccc2C(=O)O)cc1OC`, the outcome was “inactive”.
For `CCOC(=O)c1ccccc1NC(=S)N1CC(C)CC(C)C1` (stereo not given), the outcome was “inactive”.
For `CC1(C)CC(=O)c2cc3c(nc2C1)CC(C)(C)CC3=O`, the outcome was “inactive”.
With `CC(C)NC(=O)CN1CCN(C(=O)c2ccc3oc(CCCc4ccccc4)nc3c2)CC1` the outcome was “inactive”.
In the case of `Cc1nn(C)c(C)c1S(=O)(=O)N(CC(=O)NCCCN1CCC(C)CC1)c1ccc(C(C)C)cc1`, the outcome was “inactive”.
With `O=C(CN(Cc1ccccc1Cl)C(=O)CNS(=O)(=O)c1ccc(F)cc1)NCC1CCCO1` (stereo not given) the outcome was “inactive”.
In the case of `O=C(CSc1ncnc2ccccc12)NCc1ccco1`, the outcome was “inactive”.
For `COc1ccccc1N1CCN(C(=O)CSc2nnc(NC(=O)C(C)C)s2)CC1`, the outcome was “inactive”.
With `Cc1ccc(Cn2c(=O)oc3ccccc32)cc1` the outcome was “inactive”.
For `Cc1cccc(NC(=S)N/N=C/c2c[nH]c3ccccc23)c1`, the outcome was “inactive”.
With `CC1CCCN(C(=O)c2nn(C)c3c2CSc2ccccc2-3)C1` (stereo not given) the outcome was “inactive”.
With `O=C(NCCNC(=O)c1ccccc1F)c1ccccn1` the outcome was “inactive”.
For `CCCC(=O)NC1=C(C#N)C2(CCCC2)Cc2ccccc21`, the outcome was “inactive”.
For `COc1ccccc1NC(=O)NCCCCc1ccccc1`, the outcome was “inactive”.
In the case of `COc1ccccc1NC(=S)NC1CC2CCC1C2` (stereo not given), the outcome was “inactive”.
With `Cc1cc(C)n2nc(SCC(=O)N3CCN(c4ccccc4)CC3)nc2n1` the outcome was “inactive”.
In the case of `O=C(CN1CCN(c2ccccc2)CC1)N1N=CCC1c1ccccc1` (stereo not given), the outcome was “inactive”.
In the case of `CCCSc1nnc(CNS(=O)(=O)c2ccc(C)cc2)n1C`, the outcome was “inactive”.
With `CCN(CC)S(=O)(=O)c1ccc(OC)c(NC(=O)c2ccc(=O)[nH]c2)c1` the outcome was “inactive”.
In the case of `COC(=O)[C@H](CC(C)C)N(Cc1ccccc1)S(=O)(=O)N(Cc1ccccc1)[C@@H](CC(C)C)C(=O)OC`, the outcome was “inactive”.
In the case of `Nc1cc(S(=O)(=O)C(F)(F)F)ccc1C(=O)O`, the outcome was “inactive”.
For `N#Cc1cccc(Nc2c3c(nc4ccccc24)CCCC3)c1`, the outcome was “inactive”.
In the case of `O=C1c2cccc3cccc(c23)C(=O)N1CC1CCN(CC(O)COc2ccc3ccccc3c2)CC1` (stereo not given), the outcome was “inactive”.
In the case of `CC(=O)c1ccccc1OCC(O)CN1CCN(C(c2ccccc2)c2ccccc2)CC1` (stereo not given), the outcome was “inactive”.
With `Cc1cc(C)c(C#N)c(SCS(=O)c2ccc(C(C)(C)C)cc2)n1` (stereo not given) the outcome was “inactive”.
For `C#CCNC(=O)C1=C[C@H](c2csc3ccccc23)[C@@H](CCCO)[C@H](OCC)O1`, the outcome was “inactive”.
With `CN(C/C=C/c1ccccc1[N+](=O)[O-])Cc1ccccc1` the outcome was “inactive”.
With `O=S(=O)(c1cc(Cl)cc(Cl)c1O)N1CCC2(CC1)OCCO2` the outcome was “inactive”.
In the case of `Cc1cccn2c(=O)c3cc(S(=O)(=O)c4ccccc4)c(=N)n(Cc4ccco4)c3nc12`, the outcome was “inactive”.
In the case of `O=C(O)[C@@H](c1ccccc1)N1Cc2ccccc2C1=O`, the outcome was “inactive”.
With `CC1CC(=O)N(c2ccc(Br)cc2)C(=O)C1` the outcome was “inactive”.
In the case of `COc1ccc(OCc2nnc(SCC(=O)N3C(C)CCCC3C)o2)cc1` (stereo not given), the outcome was “inactive”.
For `CC(C)(C)c1cc(NS(=O)(=O)c2ccc3c(c2)OCCO3)on1`, the outcome was “inactive”.
In the case of `O=C(COc1ccc([N+](=O)[O-])cc1)Nc1cccc2nsnc12`, the outcome was “inactive”.
With `Cc1cc(NC(=O)c2ccc([N+](=O)[O-])cc2)n(C)n1` the outcome was “inactive”.
In the case of `COc1ccc2nc(SCC(=O)Nc3cc(OC)c(OC)cc3C(=O)O)c(C)cc2c1`, the outcome was “inactive”.
In the case of `O=C(Nc1ccc(S(=O)(=O)Nc2ncccn2)cc1)c1cncc(Br)c1`, the outcome was “inactive”.
For `Cc1ccc(S(=O)(=O)CCNC(=O)Cc2ccc(Cl)cc2)cc1`, the outcome was “inactive”.
With `O=C(COC(=O)C12CC3CC(CC(Br)(C3)C1)C2)Nc1cccnc1Cl` the outcome was “inactive”.
In the case of `Cc1ccnc(SCCn2c(N3CC(C)CC(C)C3)nc3c2c(=O)n(C)c(=O)n3C)n1` (stereo not given), the outcome was “inactive”.
For `Cc1cc(N2C(=O)c3ccc(C(=O)Nc4ccc(O)cc4C(=O)O)cc3C2=O)no1`, the outcome was “inactive”.
With `O=C(N/N=C/C1=C(N2CCOCC2)C(=C\c2ccccc2)/CC1)Nc1ccccc1` the outcome was “inactive”.
For `COc1cccc(C2C(C(=O)OC(C)C)=C(C)Nc3ncnn32)c1` (stereo not given), the outcome was “inactive”.
In the case of `Cc1csc(NC(=O)c2c(-c3c(Cl)cccc3Cl)noc2C)n1`, the outcome was “inactive”.
In the case of `COc1ccc(Nc2nc3ccccc3nc2-n2nc(C)cc2C)cc1`, the outcome was “inactive”.
With `COc1cc(OC)c2c(C)cc(=O)oc2c1` the outcome was “inactive”.
For `COc1cccc(-n2c(SCc3ccccn3)nc3c(c2=O)SCC3)c1`, the outcome was “inactive”.
With `COc1ccc(NC(=O)c2ccccc2[N+](=O)[O-])cc1OC` the outcome was “inactive”.
For `CCN(CC)CCCn1c(C)cc2c(c1=O)C(c1cccc(Cl)c1)C(C#N)=C(N)O2` (stereo not given), the outcome was “inactive”.
For `O=C(CSc1ncccn1)N/N=C/c1cccs1`, the outcome was “inactive”.
With `Cc1ccnc(SCC(=O)c2cccs2)n1` the outcome was “inactive”.
With `COc1ccccc1N1CCN(CC(=O)Nc2ccc3c(c2)OCCO3)CC1` the outcome was “inactive”.
In the case of `COc1cc(NC2c3ccccc3C(=O)N2Cc2ccc3c(c2)OCO3)cc(OC)c1OC` (stereo not given), the outcome was “inactive”.
For `COc1cccc(C(=O)NCCS(=O)(=O)NCc2ccccn2)c1`, the outcome was “inactive”.
In the case of `COc1ccc(C(=O)NC(C(=O)NCc2ccccn2)C(C)C)cc1` (stereo not given), the outcome was “inactive”.
In the case of `Cc1nn2c(SCC(=O)c3cccs3)cc(C(C)(C)C)nc2c1-c1ccccc1`, the outcome was “inactive”.
With `O=c1[nH]c(-c2ccccn2)nc2ccccc12` the outcome was “inactive”.
In the case of `CC1=NCC(C)c2c1[nH]c1ccccc21` (stereo not given), the outcome was “inactive”.
In the case of `O=C(CNC(=O)c1ccccc1)NC1(C(=O)NC2CCCC2)CCCCC1`, the outcome was “inactive”.
For `COC(=O)c1sccc1NC(=O)c1ccc2c(c1)OCO2`, the outcome was “inactive”.
For `COc1ccc(Cl)cc1C(=O)NCCN(C)C`, the outcome was “inactive”.
For `CCCCN1C(=O)C(CC(=O)NCC)SC1=Nc1ccccc1` (stereo not given), the outcome was “inactive”.
For `C=C1CSc2nc(=O)c3c4c(sc3n21)CCCC4`, the outcome was “inactive”.
For `COc1ccc(CCNC(=O)CN2CCOc3ccccc32)cc1OC`, the outcome was “inactive”.
